Inconclusive results are not listed. A number with no mark means an inactive call. Activity calls are given as the source filed them. Calls come from the whole dose curve; as a rule, active = well fitted inhibition curve with a large enough effect; inconclusive = small, poorly fitted or top-dose-only effect; inactive = flat fitted curve, though single readings scatter.
% is set by controls: 0 for no effect and ±100 for the full control effect; potency is the fitted concentration of half-maximal effect.

In this assay the test system is HEK293. As to the kind of experiment: Cytotoxic Profiling of Annotated Libraries Using Quantitative High-Throughput Screening (AID 1296008). Note: nearly all actives have a fitted effect of over 60% in size. The note with it: Five cell lines viability, CellTiter-Glo ATP luminescence, 48-72 h; max response: active compounds read low. An outline of the steps:
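Cytotoxicity was measured as CellTiter-Glo ATP luminescence, read after 10 min at room temperature. Compound treatment of the cells lasted 48 or 72 hr at 37 degrees Celsius in a qHTS format.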
(In ATP-based viability assays light output follows the ATP content of the culture.)
In the case of `CC(C)(C)[C@]1(O)C[C@@H]2OC(=O)C[C@@]23C(=O)O[C@@H]2OC(=O)[C@@H](O)[C@]213`, the max response was 1.81%.

On to `N#CC(O[C@@H]1O[C@H](CO)[C@@H](O)[C@H](O)[C@H]1O)c1ccccc1` (stereo partly drawn), for which the max response is -8.76%.

For `COC1CC(O[C@H]2CC[C@]3(C)C4CC[C@]5(C)[C@@H](C6=CC(=O)OC6)[C@@H](OC(C)=O)C[C@]5(O)C4CC[C@@H]3C2)OC(C)C1O` (stereo partly drawn), the Potency was 502 nM (active).

With `CC(=O)O[C@H]1CN2CCC1CC2`, the max response was -3.42%.

Take `CC(=O)OC[C@]12C[C@H](O)C(C)=C[C@H]1O[C@@H]1[C@H](O)[C@@H](OC(C)=O)[C@@]2(C)[C@]12CO2`: the Potency is 8.1 nM (active).

Regarding `CC1=CC(=O)[C@@H](O)[C@]2(C)C3[C@@H](O)[C@@H]4OC(=O)[C@@H]([C@H]4C)[C@]3(C)C(=O)C[C@@H]12` (stereo partly drawn), the Potency was 2860 nM (active).

On to `CC[C@@H]1C[C@H]2CC[C@H](O2)[C@H](C)C(=O)O[C@@H](C)C[C@@H]2CC[C@@H](O2)[C@@H](C)C(=O)O[C@H](CC)C[C@H]2CC[C@H](O2)[C@H](C)C(=O)O[C@@H](C)C[C@@H]2CC[C@@H](O2)[C@@H](C)C(=O)O1`, for which the Potency was 54.4 nM (active).

As to `N#Cc1cn([C@@H]2O[C@H](CO)[C@H](O)[C@@H]2O)c2ncnc(N)c12`, the Potency is 46.1 nM (active).
